Bioassay records as filed in PubChem.
Coupling enz – coupling enzyme interference in Giardia aldolase counter-screen; coupling enzyme system counterscreen, AmpLite Red fluorescence; activity change, negative = inhibition, % at 58.2 µM, hits read low; 290,000 compounds, 0.67% hits; in the data active = activity change below about -30%
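Counterscreen lacking aldolase: glyceraldehyde-3-phosphate coupling-enzyme reagent preincubated 10 min at RT with compound (at 57.5 uM final), then substrate/coupling system with AmpLite Red added; fluorescence read at 525/598 nm after 20 min RT.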
USP1 inh – USP1/UAF1 (human) deubiquitinase inhibition. O94782. recombinant USP1/UAF1, Ub-Rhodamine cleavage fluorescence. Potency, µM (highest dose often 57.1 µM), actives largely listed as inhibitors. 390,000 compounds, 0.23% hits. AID 743255; also: nearly all actives have a fitted effect of over 60% in size
Target sequence (O94782 whole entry, looked up): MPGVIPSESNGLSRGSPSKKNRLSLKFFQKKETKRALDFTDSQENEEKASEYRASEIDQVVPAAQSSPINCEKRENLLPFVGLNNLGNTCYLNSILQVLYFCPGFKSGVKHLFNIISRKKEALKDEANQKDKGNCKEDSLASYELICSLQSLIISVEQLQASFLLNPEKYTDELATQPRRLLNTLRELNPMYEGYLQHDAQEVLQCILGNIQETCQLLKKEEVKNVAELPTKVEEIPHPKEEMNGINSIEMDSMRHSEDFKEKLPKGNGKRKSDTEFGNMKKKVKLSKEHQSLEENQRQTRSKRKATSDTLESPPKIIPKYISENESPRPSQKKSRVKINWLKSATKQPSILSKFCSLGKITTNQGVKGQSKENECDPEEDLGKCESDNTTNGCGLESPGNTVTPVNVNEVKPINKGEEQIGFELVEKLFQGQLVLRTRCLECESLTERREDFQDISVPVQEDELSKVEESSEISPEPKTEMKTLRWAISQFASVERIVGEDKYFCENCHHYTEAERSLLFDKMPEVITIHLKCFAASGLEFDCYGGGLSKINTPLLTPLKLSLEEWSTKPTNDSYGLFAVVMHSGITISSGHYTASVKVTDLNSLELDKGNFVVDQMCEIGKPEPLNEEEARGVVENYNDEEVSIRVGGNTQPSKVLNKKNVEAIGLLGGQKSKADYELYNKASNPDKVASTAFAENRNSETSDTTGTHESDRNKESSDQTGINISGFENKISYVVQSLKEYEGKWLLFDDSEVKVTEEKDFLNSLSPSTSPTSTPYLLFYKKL
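USP1/UAF1 complex at 1 nM was preincubated with compound for 15 min at room temperature, then Ub-Rho substrate (150nM final) was added. Fluorescence (480/540 nm) was read kinetically, 6 reads every 60 seconds.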
Tau fibril FP – inhibitors of human tau fibril formation; P10636; 280,000 compounds, 0.39% hits; K18 P301L tau heparin fibrillization, Alexa594 FP, 6 h; Potency, µM (top dose mostly 57.7 µM), most hits filed as inhibitors; also: nearly all actives have a fitted effect of over 55% in size
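Human tau K18 […] P301L fragment, 15 uM unlabeled plus 0.24 uM Alexa 594-labeled tau (final), with compound and 20 uM heparin in 100 mM sodium acetate pH 7; 6 hr at 37 C, then Alexa 594 FP read.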
Tau ThT inhib – tau fibrillization inhibition (ThT binding); P10636; recombinant tau K18 P301L, heparin-induced fibrillization, ThT fluorescence; Potency, µM (series often up to 57.4 µM), most hits filed as inhibitors; 270,000 compounds, 2.1% hits; AID 1460; also: nearly all actives have a fitted effect of over 55% in size
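Aggregation was driven by heparin (20 uM final) acting on recombinant tau […] bearing P301L in 100 mM sodium acetate pH 7; fibrils were detected with Thioflavin T.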
Tau fluor counter – counter-screen for tau fibril formation inhibitors. tau K18 P301L Alexa594 fluorescence, heparin fibrillization. Potency, µM (highest dose often 57.7 µM). 280,000 compounds, 0.93% hits. AID 1463; also: nearly all actives have a fitted effect of over 55% in size
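Human tau K18 P301L (15 uM unlabeled, 0.24 uM Alexa 594-labeled) in 100 mM sodium acetate pH 7 with 20 uM heparin, 6 hr at 37 C. ThT 30 uM added, 1 hr ambient; Alexa 594 FP and total fluorescence read at 555/632 nm.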
Numbers stand for hits; . = inactive; ? = inconclusive; / = no result given; [ ] = another dose, or the depositor's remark. The list is not random: actives were taken first. Their share in the collection is about 2.3%. Unless noted, calls follow the shape of the dose curve; as a rule, active = well fitted curve in the direction sought with a large enough effect; inconclusive = small, poorly fitted or top-dose-only effect, or another doubt; inactive = no such curve, though single readings can be large; an effect the other way counts as inactive or inconclusive.

SMILES	Coupling enz	USP1 inh	Tau fibril FP	Tau ThT inhib	Tau fluor counter
Cc1nnc(C)c2c(C)n(-c3ccccc3)c(C)c12	.	.	/	/	/
Cc1ccc(C(=O)c2ccc([N+](=O)[O-])cc2)cc1	.	.	.	.	.
CC1CCCCN1CCNC(=O)c1ccc(Cn2c(SCc3ccccc3)nc3cccnc32)cc1 (configuration not stated)	/	.	.	.	.
Cc1cc(O)ccc1Nc1nc(-c2cccs2)cs1	.	?	.	14µM	25µM[quencher]
Cc1[nH]c2ccccc2c1/C=C(\C#N)C(=O)NCc1ccccc1	.	.	?	.	.
CCCc1ccc(Oc2cn[nH]c2-c2ccc(O)c(C)c2O)cc1	.	.	.	25µM	14µM[quencher]
CC(C)(C)c1nnc2sc(SCC(=O)N3CCCCC3)nn2c1=O	/	.	/	/	/
Cc1cc(N2CCN(C)CC2)nc2ccc(NC(=S)N3CCCCC3)cc12	.	.	.	?	?
COc1ccc2nc(Nc3ccccc3)sc2c1	.	.	.	14µM	18µM[quencher]
CSC(SC)=C(C#N)C(=O)c1ccccc1	.	.	14µM	20µM	.
O=C(O)COc1ccc(/C=C/c2nc3ccc([N+](=O)[O-])cc3s2)cc1	.	.	.	2µM	.
COc1ccc(/C=C2\SC(c3ccc(C)cc3)=NC2=O)cc1OC	.	16µM	?	11µM	?
CC(/C=N/NC(=O)Cc1cccn1C)=C\c1ccco1	.	.	?	28µM	.
CCOc1ccccc1Nc1cc(-c2ccccc2)nc(C)n1	/	?	.	.	.
O=C(NCCc1ccc(Cl)cc1)c1nc(-c2cccc(F)c2)n2c1CCCCC2	/	.	.	.	.
CN(C)S(=O)(=O)c1cccc(NC(=S)N/N=C/c2ccc(O)c(O)c2O)c1	-56.3	.	7.08µM	3.16µM	12.6µM[quencher]
Nc1cc(=O)nc(SCC(=O)Nc2ccccc2)n1CCc1ccccc1	/	?	.	.	.
O=C1NC(=O)[C@@H]2C3c4ccccc4C=CN3[C@H](C(=O)c3cccs3)[C@H]12 (some centres not stated)	-43.4	/	?	28.2µM	.
Nc1ccc(-c2nc3cc(N)ccc3s2)cc1	.	.	.	14µM	?
Cn1cnc(S(=O)(=O)N2CCCC(C(=O)Nc3ccc(OC(F)(F)F)cc3)C2)c1 (configuration not stated)	/	?	.	.	.
Cc1ccccc1NS(=O)(=O)c1ccc2[nH]cc(C(=O)N3CCCCC3)c(=O)c2c1	/	.	.	.	.
CCn1c(C)cc(/C=C2/SC(=S)N(CC(=O)O)C2=O)c1C	.	?	.	?	.
COc1cc(C2CC(=O)N(c3ccc(C)c(Cl)c3)C3=C2C(=O)OC3)cc(OC)c1OC (configuration not stated)	/	?	.	.	.
Nc1c(C(=O)Nc2ccccc2)c2nc3ccccc3nc2n1-c1ccc(O)cc1	.	.	?	?	14µM[quencher]
COc1cc(OC)c(NC(=O)C(C)n2nc(-c3ccc(C)c(C)c3)ccc2=O)cc1Cl (configuration not stated)	/	.	.	?	?
SMILES	Coupling enz	USP1 inh	Tau fibril FP	Tau ThT inhib	Tau fluor counter
O=C(Nc1ccc(Cl)c(S(=O)(=O)Nc2ccccc2Cl)c1)c1cccs1	.	.	?	.	25µM[quencher]
O=C(O)C1C2CCC(O2)C1C(=O)Nc1ccc(O)cc1 (configuration not stated)	-36	.	.	.	.
COc1ccc(C(=O)NCCn2cc(SCc3c(F)cccc3Cl)c3ccccc32)cc1	/	.	?	?	?
Cc1c(N(C)S(=O)(=O)c2cc(C(=O)N3CCCC3)ccc2Cl)c(=O)n(-c2ccccc2)n1C	/	.	/	/	/
O=S(=O)(NCc1csc(-c2ccccc2)n1)c1ccc(Cl)s1	-36	.	.	.	.
c1cncc(Nc2nc(-c3cccs3)cs2)c1	.	.	.	?	16µM[quencher]
COC1=C/C(=C/c2c(O)c(C#N)c3ccccn23)C=CC1=O	.	.	.	14µM	.
CC1=Nc2ccccc2/C1=C\c1sc(Nc2ccc(C)cc2)nc1O	.	.	?	7.9µM	11µM[quencher]
